Holding throughout (test): NCI-60 one-dose screen, 48 h (100 = growth as untreated, 0 = no growth, -100 = all killed)
Holding throughout (details): 10 µM

Test [1] deals with T-47D breast.
Test [2] concerns BT-549 breast.
The subject of test [3] is MDA-MB-435 melanoma.
Test [4] deals with SW-620 colon.
The test system of test [5] is MCF7 breast.
Test [6] relates to HCT-116 colon.
Test [7] concerns HCC-2998 colon.
In test [8] the test system is KM12 colon.

SMILES strings stand for the structures. The panel holds about 83,000 compounds, 20% with a hit somewhere; the sample as a whole holds those more often.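 Results are percent growth after 48 hours of single-concentration exposure. 100 means growth as in untreated cells, lower positive values show inhibition; negative values down to -100 show cell death.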 A number with no mark means an inactive call. The source made the active and inactive calls. The calls were made as follows: active = growth percent below 10; inactive = the rest.

On to `NS(=O)(=O)c1ccc(N2N=C(c3ccccc3)CCC2=O)cc1`, for which the growth was 102% in test [1]; 223% in test [2]; 97.3% in test [3]; 109% in test [4]; 95.4% in test [5]; 86.8% in test [6]. Besides, the growth in test [7] was 97%; in test [8] it was 188%.

On to `C[N+]1(CCCCC[N+]2(C)CCCC2)CCCC1`, for which the growth is 101% in test [1]; 77.8% in test [2]; 98.6% in test [3]; 98.3% in test [4]; 95.2% in test [5]; 107% in test [6]. Moreover, the growth is 119% in test [7] and 102% in test [8].

As to `COc1ccc(-c2cc(-c3ccc(Cl)cc3)nc(SCCCC(=O)NO)n2)cc1`, the growth is 8.24% (active) in test [1]; 26.1% in test [2]; 18.1% in test [3]; 14.2% in test [4]; 0.343% (active) in test [5]; 8.41% (active) in test [6]. Further, the figures for the growth in test [7] and in test [8] were -10% (active) and 18%, respectively.

Turning to `O=C(CCCSc1nc(-c2ccccc2)cc(-c2ccc(Cl)cc2)n1)NO`, the growth in test [1] was 23.3%; in test [2], 38.6%; in test [3] it was 21.9%; in test [4], 17.4%; in test [5], 4.12% (active); in test [6], 11.9%. Also, the figures for the growth in test [7] and in test [8] were 12.7% and 24.7%, respectively.

On to `CN1CCN(CCCn2c(=O)c3sc4ncccc4c3n3nnc(-c4ccccc4)c23)CC1`, for which the growth in test [1] was -75.4% (active); in test [2] it was 50.1%; in test [3] it was -75.8% (active); in test [4] it was -65.5% (active); in test [5], 5.32% (active); in test [6] it was -59.2% (active). For the same compound, the results for the growth in test [7] and in test [8] were -5.79% (active) and 16.4%, respectively.

Regarding `COc1ccc(-c2nn(-c3cccc(Cl)c3)cc2-c2cc(-c3ccccc3)[nH]c(=O)c2C#N)cc1`, the growth in test [1] is 27.6%; in test [2], 3.07% (active); in test [3], 81.5%; in test [4] it was 67.7%; in test [5], 52.9%; in test [6], 15.6%. For the same compound, the growth in test [7] was 49.9%; in test [8] it was 69.8%.

`COc1cc2c3c(n(C4CCNCC4)c(=O)c2cc1OC)-c1cc2c(cc1C3=O)OCO2`: the growth in test [1] is -51.1% (active); in test [2], -58% (active); in test [3], -44.1% (active); in test [4], -73.2% (active); in test [5] it was -53.8% (active); in test [6], -60.7% (active). The growth in test [7] is -95% (active); in test [8], -79.6% (active).

Consider `O=C1CC(SC(=S)C2CCCC2=O)C(=O)N1` (stereo not given), for which the growth in test [1] is 93.9%; in test [2] it was 100%; in test [3] it was 114%; in test [4], 110%; in test [5] it was 90.8%; in test [6], 99.2%. For the same compound, the growth in test [7] was 108%; in test [8], 103%.

`Cc1ccc(C(=O)C2C(=O)C3CCC2C3)cc1` (stereo not given): the growth in test [1] is 108%; in test [2], 105%; in test [3] it was 100%; in test [4], 104%; in test [5] it was 97.5%; in test [6], 108%. In addition, the growth is 106% in test [7] and 107% in test [8].

For the compound `O=C1Cc2cc(CCN3CCN(c4nsc5ccccc45)CC3)c(Cl)cc2N1`, the growth was 55.2% in test [1]; 92.6% in test [2]; 90.9% in test [3]; 92.9% in test [4]; 86.1% in test [5]; 98.8% in test [6]. The growth in test [7] was 120%; in test [8], 98.1%.

Consider `S=c1cnc2ccccc2[nH]1`, for which the growth in test [1] was 81.9%; in test [2] it was 103%; in test [3], 101%; in test [4], 91%; in test [5], 72.9%; in test [6], 88.3%. Also, the growth in test [7] was 67.6%; in test [8], 93.9%.

Turning to `CCOC(=O)c1cc(C(=O)c2cc(OC)cc(OC)c2)n2ncc3ccccc3c12`, the growth in test [1] is 12.8%; in test [2] it was 27.3%; in test [3], 4.07% (active); in test [4] it was 8.21% (active); in test [5], 15.9%; in test [6], 4.23% (active). Also, the growth in test [7] is 69.1%; in test [8], 25.9%.

With `CC[C@@H](C(=O)[C@H](C)[C@H](O)[C@@H](C)[C@H]1O[C@H]([C@@H](CC)C(=O)N(CC)CC)CC[C@H]1C)C1O[C@]2(C=C[C@@H](O)[C@]3(CC[C@@](C)([C@H]4CC[C@](O)(CC)[C@H](C)O4)O3)O2)[C@H](C)C[C@@H]1C` (stereo not given in full), the growth is 17% in test [1]; 37.1% in test [2]; 26.3% in test [3]; 18.5% in test [4]; 10.4% in test [5]; 10.8% in test [6]. Besides, the growth in test [7] was 22.1%; in test [8] it was 29.6%.

`O=C1c2ccccc2C(=O)c2c1ccc1c(=O)n(-c3ccccc3C(F)(F)F)nnc21`: the growth in test [1] is 15.8%; in test [2], 52.8%; in test [3], -89.5% (active); in test [4], 11.4%; in test [5], -51.7% (active); in test [6] it was -5.21% (active). The growth in test [7] is 28.9%; in test [8], 27.2%.

As for `O=C(Nc1ccc(OCc2nnc(-c3ccc(Cl)cc3)o2)c(F)c1)Nc1ccc(Cl)c(C(F)(F)F)c1`, the growth in test [1] is 4.57% (active); in test [2] it was -13.9% (active); in test [3] it was 8.01% (active); in test [4] it was 15.7%; in test [5], 3.17% (active); in test [6] it was 2.12% (active). Also, the growth in test [7] was 9.15% (active); in test [8], 3.14% (active).
